USP17 block: inhibitors of human USP17 deubiquitinase; hit rate 6.5% among 47,000; purified USP17, Ub-rhodamine cleavage fluorescence, 3 h; A8MUK1; inhibition, % at 50 µM
Target sequence (A8MUK1 whole entry, looked up): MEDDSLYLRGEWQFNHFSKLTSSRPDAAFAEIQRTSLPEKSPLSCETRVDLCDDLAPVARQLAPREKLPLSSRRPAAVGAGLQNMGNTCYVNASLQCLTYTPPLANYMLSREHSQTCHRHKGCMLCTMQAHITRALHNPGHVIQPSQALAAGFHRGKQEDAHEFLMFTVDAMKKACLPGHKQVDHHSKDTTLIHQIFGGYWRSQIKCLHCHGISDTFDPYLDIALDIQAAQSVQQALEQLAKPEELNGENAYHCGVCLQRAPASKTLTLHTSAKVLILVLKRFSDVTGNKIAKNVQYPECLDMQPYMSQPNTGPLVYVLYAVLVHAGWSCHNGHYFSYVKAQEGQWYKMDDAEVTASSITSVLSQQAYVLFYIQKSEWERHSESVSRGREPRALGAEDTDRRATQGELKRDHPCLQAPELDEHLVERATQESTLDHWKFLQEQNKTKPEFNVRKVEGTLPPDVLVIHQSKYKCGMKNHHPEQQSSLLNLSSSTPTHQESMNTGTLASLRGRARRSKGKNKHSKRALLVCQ
USP28 inh: blocks human USP28 ubiquitin-rhodamine cleavage. inhibition, % at 25 µM. AID 1645857. hit rate 3% among 47,000. Q96RU2. purified USP28, Ub-rhodamine cleavage fluorescence, 30 min
USP30 block: blocks human USP30 ubiquitin-rhodamine cleavage; purified USP30, Ub-rhodamine cleavage fluorescence; inhibition, % at 25 µM; hit rate 5.3% among 47,000; AID 1645860
An asterisk follows results filed as active; i = inactive; . = not tested or not shown. Hits are enriched below; roughly 11% of the tested compounds scored in any of these assays. No stated cut-off is given here; in the data, active means inhibition above about 30%; inactive means the rest.

SMILES | USP17 block | USP28 inh | USP30 block
CCOc1ccccc1NC(=O)Cn1c(-c2ccc3c(c2)OCO3)cn(-c2ccc(OC)cc2)c1=O | 52* | 1 | 28
O=C(Cn1cnc2c(cnn2-c2ccccc2)c1=O)Nc1cccc([N+](=O)[O-])c1 | 42* | -12 | -20
O=C(/C=C/C=C/C=C/C1CCCCC1)NC1=C[C@@](O)(/C=C/C=C/C=C/C(=O)NC2=C(O)CCC2=O)[C@@H]2O[C@@H]2C1=O | 68* | 75* | -39
COc1ccccc1CC(=O)N[C@@H](C)c1nc2cc(-c3ccccc3F)ncn2n1 | -39 | 18 | 39*
Cc1ccc(CNC(=O)[C@@H](NC(=O)C2CCN(C(=O)[C@@H](N)Cc3ccccc3)CC2)C(C)C)cc1 | -6 | 12 | 30*
CC(=O)Nc1c(C(=O)O)ccc(C)c1O | -5 | -9 | 0
Cc1ccc(CNC(=O)c2nc(-c3ccncc3)no2)cc1 | 0 | -7 | -5
Cc1ccc(-c2n[nH]c3c2CN(C(=O)c2cccn2C)CC3)cc1 | -10 | . | .
Cc1ccccc1-c1nnc(-c2ccc(C(=O)N(C)C(C)c3ccccc3)cc2)o1 (configuration not stated) | 5 | -7 | -7
O=C(Cn1c(=O)[nH]c2ccccc2c1=O)N1CCN(c2ccccc2F)CC1 | 24 | 13 | 32*
Cc1ccc(-c2nc3c(c(SCC(=O)c4ccccc4)n2)COC(C)(C)C3)cc1 | 9 | 4 | 16
O=C(CCN=C1NS(=O)(=O)c2ccccc21)Nc1cccc(-c2nnc3n2CCCCC3)c1 | 3 | 8 | 11
Cc1cccc(C(=O)NC(c2ccccc2)c2cccnc2)c1 (configuration not stated) | -11 | -4 | 3
CC(/C=C/C=C/C=C/C=C/C(O)=C1C(=O)C(CCC(=O)O)N(C)C1=O)=C\C(C)C(O[C@H]1C[C@H](O)[C@H](O)[C@@H](C)O1)C(C)C (some centres not stated) | -83 | -77 | i
Cc1cccc(C(=O)N2CCc3cc(-c4nc(NC(=O)CNc5ccccc5)sc4C)ccc32)c1 | 60* | 17 | 20
O=C(Cn1cnc(S(=O)(=O)N2CCOCC2)c1)N1CCCc2ccccc21 | -3 | -4 | -7
COc1ccc(-c2nnc(SCc3ccc(C#N)cc3)o2)cc1 | 0 | 1 | 46*
O=C(Nc1ccc2c(c1)OCCO2)N1CCC(CN2CCCCC2)CC1 | 10 | . | .
COc1ccc(NC(=O)c2ccc(C)cc2)cc1 | 45* | 25 | 31*
C=C1Nc2ccccc2C(=O)N1c1cccc(NC(=O)c2ccc(C)c(C)c2)c1 | 9 | 22 | -5
COc1ccc(C(=O)Nc2cnc(-c3ccccc3)nc2)cc1 | 38* | -10 | -17
Cc1ccccc1CNC(=O)Cn1ccc2ccc(N3CCOCC3)nc21 | -99 | -88 | -202
CC(C)c1ccc(NC(=O)COC(=O)c2ccc3[nH]c4c(c3c2)CCCC4)cc1 | 58* | 0 | -20
CCSc1nc(NCCOCCO)c2c3c(sc2n1)COC(C)(CC)C3 (configuration not stated) | -7 | 1 | -29
CN(C)CCn1ccc2ccn(Cc3nc(C4CC4)no3)c(=O)c21 | -2 | 1 | -9
SMILES | USP17 block | USP28 inh | USP30 block
Cn1c(O)c(C2=Nc3ccccc3SC(c3cccc(O)c3)C2)c(=O)n(C)c1=O (configuration not stated) | 1 | -7 | -7
O=C(NC1CCN(Cc2ccccc2)CC1)c1cc(-c2cccnc2)n[nH]1 | -5 | . | .
CCN(CC)S(=O)(=O)c1cc(C(=O)Nc2ccc(C)c(C)c2)ccc1Cl | -18 | -4 | -7
COc1ccc(-n2nc(C)c3c2NC(=O)CC3C(=O)c2ccc3c(c2)OCO3)cc1 (configuration not stated) | 16 | 4 | 39*
COC(=O)c1ccc(C(=O)OC)c(N2C(=O)CSCC2=O)c1 | 20 | 13 | 49*
CSc1cccc(NC(=O)CCc2nc3c(C)nn(-c4ccccc4)c3n(C)c2=O)c1 | 43* | -1 | -1
O=C1CC(c2cccc([N+](=O)[O-])c2)c2cc3c(cc2N1)OCO3 (configuration not stated) | 19 | -1 | -9
N#Cc1ccc(COC(=O)c2ccc3ccccc3n2)cc1 | -14 | 64* | -29
O=C(CCc1nnc2n(Cc3ccc(Cl)cc3)c(=O)c3ccccc3n12)N1CCN(c2ccccc2)CC1 | -5 | 2 | 18
Cc1ccc(S(=O)(=O)NCCn2c(N)c(C#N)c3nc4ccccc4nc32)cc1 | 40* | -46 | -154
CCc1cnc(N2CC[C@@H]3CN(CCc4ccccc4)S(=O)(=O)[C@@H]3CC2)nc1 | 8 | -2 | 6
CN(C)S(=O)(=O)N1CCCC1c1ccnc(Nc2ccccn2)n1 (configuration not stated) | 2 | 3 | 10
Cc1ccc(-c2nc(C)sc2CC(=O)Nc2ccccc2N2CCOCC2)cc1 | 0 | 6 | 10
COCCNC(=O)Cn1c(=O)n(Cc2ccccc2)c(=O)c2c3c(sc21)CCC3 | 29 | 17 | 59*
CN(C)c1nc2c(cc1C(=O)NCC1CC1)CCN(c1ncccn1)CC2 | -9 | -1 | -19
COc1cccc2c1C(=O)c1ccc3c(c1C2=O)C(=O)C[C@@H](C)C3 | 30* | 4 | -51
O=C(Nc1ccccc1)c1nc(-c2cn(-c3ccccc3)nn2)no1 | 17 | 19 | 41*
Cc1cc(=O)n2c(n1)NC(N1CCc3ccccc31)=NC2c1cccnc1 (configuration not stated) | 5 | 2 | 13
CC(=O)c1ccc(NC(=O)C2CC(=O)Nc3nc(SCc4ccccc4)nn32)cc1 (configuration not stated) | -2 | 7 | 4
CC(=O)Nc1cc(NC(=O)CSc2nnc(-c3ccco3)c(-c3ccco3)n2)ccc1C | 46* | 3 | -103
O=C(CN1CCc2ccccc21)Nc1cc(C(=O)O)ccc1O | 6 | 2 | -12
Cc1ccc(C(=O)Nc2cc3c4c(c2)CC(=O)N4CCC3)cc1 | . | 56* | -27
Cc1nc(SCC(=O)Nc2cc(Cl)ccc2C)c2oc3ccccc3c2n1 | 26 | 20 | 53*
COc1ccc(S(=O)(=O)c2nnn(-c3cccc(OC)c3)c2C)cc1 | -11 | 0 | -13
O=c1c2cc(Cl)ccc2ncn1Cc1csc(-c2ccccc2)n1 | 22 | 16 | 44*
SMILES | USP17 block | USP28 inh | USP30 block
O=S(=O)(c1cccc2cccnc12)N(CCc1ccccc1)Cc1ccccc1 | 3 | 14 | 7
COc1cc2c(cc1NC(=O)C(C)OC(=O)C1CCN(C(=O)c3ccc(F)cc3)CC1)oc1ccccc12 (configuration not stated) | 4 | 8 | 1
Cc1ccc(NC(=O)c2ccccn2)nc1 | -1 | -10 | 2
COc1ccc(C)cc1N1CCn2c1nc1c2c(=O)n(Cc2ccc(C)cc2)c(=O)n1C | 11 | 14 | 29
COc1ccc(C(=O)c2c[nH]c(C(N)=O)c2)cc1 | 3 | 3 | 20
O=C(CCCCn1c(=O)c2ccccc2n(CC(=O)Nc2ccc3c(c2)OCCO3)c1=O)NCc1ccco1 | 16 | 14 | 27
CN1CC(=O)N(C2CCNC2)Cc2c(NC3CCc4ccccc43)ncnc21 (configuration not stated) | -28 | -4 | -24
O=C(Cc1ccc(F)cc1)NCCc1cnc(-c2ccccc2)[nH]1 | -12 | -12 | -22

Compound activity: PubChem BioAssay, Buhrlage Lab, Dana-Farber Cancer Institute and Novartis Institutes for BioMedical Research (Cambridge, Mass)
